# High-throughput results from PubChem.
# This excerpt belongs to a sample that is enriched for hits.
# Dicer processing – inhibitors of Dicer pre-microRNA processing, primary screen, biochemical, cat-ELCCA, chemiluminescence | cat-ELCCA pre-miR-21 Dicer processing; stronger effect = higher value | AID 1347074, 2019 | z-score at 25 µM | actives 6% (n = 47,000) | Endoribonuclease Dicer (Homo sapiens), Q9UPY3; in the data active = z-score above about 3, passing the limit was not always enough;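 note: plate controls were vehicle for no effect and no enzyme for full effect; higher signal means more uncleaved substrate so more Dicer inhibition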
# Starred values were filed as active, the others as inactive.
SMILES,Dicer processing
CCN(C(=O)Cn1cc(C(=O)c2cccs2)c2ccccc21)c1ccccc1,2.5
CC[n+]1c(C)n(-c2ccccc2)c2ccccc21,10*
Cc1cc(O)c2c(c1)C(=O)c1cc(O)cc(O)c1C2=O,-0.78
Cc1ccc2oc(C(F)(F)F)cc(=O)c2c1,3.5*
C=CCNC(=S)N1CCc2sccc2C1c1ccc(Cl)cc1 (stereo not drawn),0.37
CC1(C)C2CCC1(C)C(NC(=O)c1ccc(Cl)cc1)C2 (stereo not drawn),-0.22
COC(=O)C1=C(C)NC2=C(C(=O)CC(C)(C)C2)C1c1cc2c(cc1Br)OCO2 (stereo not drawn),0.96
O=[N+]([O-])c1cc(Cl)ccc1S(=O)(=O)c1ccccc1,-0.87
Cc1c(-c2nc(-c3cccc(C(F)(F)F)c3)no2)sc2nc(-c3ccc(Cl)cc3)nn12,-0.34
COc1cc(C(=O)NNC(=O)c2ccccc2)c(-n2c(C)ccc2C)cc1OC,-0.88
CN(C)C(=S)SCc1ccccc1C(=O)Oc1c(Cl)cccc1Cl,3.6*
OCc1nc2ccccc2n1CC(O)COc1ccc(F)cc1 (stereo not drawn),-2.2
Cn1c(SCC(=O)c2ccc(Cl)cc2)nnc1SCC(=O)c1ccc(Cl)cc1,-0.58
CC1=C(C(=O)OC2CCCC2)C(c2cccc(Br)c2)C2=C(CC(C)(C)CC2=O)N1 (stereo not drawn),0.49
CCN1C(=O)C(O)(CC(=O)c2ccncc2)c2ccccc21 (stereo not drawn),1.9
CCOc1ccc2c(c1)C(=O)c1cc(OCC)ccc1-2,6.4
Cc1ccc(C2/C(=C(\O)c3ccc(F)cc3)C(=O)C(=O)N2CCCN(C)C)cc1 (stereo not drawn),-0.69
COC(=O)Nc1ccc(S(=O)(=O)N2CCCc3ccccc32)cc1,0.04
CCOC(=O)n1c(=S)oc2ccccc21,1.6
O=C1C2C(c3ccc(F)cc3)OC3(C(=O)c4ccccc4C3=O)C2C(=O)N1Cc1ccc(Cl)cc1 (stereo not drawn),-1.2
COc1ccc2c(c1)CCC1CN(c3ccccc3)N=C21 (stereo not drawn),-0.59
Cc1cc(C(=O)c2ccccc2C(=O)O)c(C)c(C)c1C,1.1
CCSC1=C(C#N)C(c2ccc3c(c2)OCO3)CC(=O)N1 (stereo not drawn),-0.76
FC(F)(F)c1cc(Cl)c2nsnc2c1,4.5*
Nc1ccc(S(=O)(=O)c2ccc(N)cc2)cc1,1.5
SMILES,Dicer processing
O=C(Oc1ccc(Cl)c2cccnc12)N1CCOCC1,-1.1
Cc1cccc(NC(=O)c2c(O)c3ccccc3n(C)c2=O)n1,0.19
O=C(CC1(O)C(=O)Nc2ccc(Br)cc21)c1cccs1 (stereo not drawn),-1.9
Cc1ccc(S(=O)(=O)Nc2cc(C(C)C)c(O)c(Cl)c2C)cc1,3.2*
O=C(c1cn(CC(=O)N2CCCCC2)c2ccccc12)C1CC1,1
CCOC(=O)c1nnn(-c2nonc2N)c1-c1cccc2ccccc12,4*
CCOC(=O)c1c(NC(=S)Nc2ccccc2)sc2c1C(C(=O)OCC)CC2 (stereo not drawn),2.8
COC(=O)c1cc(=O)n2c(c1C(=O)c1cccs1)SCC2,6.8*
O=C(Oc1cccc2c1C(=O)C=CC2=O)c1ccccc1,-1.7
CSc1cc(-c2ccc(Oc3ccccc3)cc2)nn1C(=O)c1ccc(Cl)cc1,0.05
Cc1nn(C)c2ncc(C(=O)Nc3ccc(F)c(Cl)c3)c(SC(C)C)c12,-1.7
O=C(Nc1ccc(N2CCOCC2)cc1)c1ccc(Oc2cc(Cl)cc(Cl)c2)o1,0.52
CC1(C)CC(=O)C=C(NCCc2cnc[nH]2)C1,2.6
O=S(=O)(O)c1ccc2nc(-c3ccccc3)[nH]c2c1,0.87
COc1ccc(OC(=O)N2CCOCC2)cc1,5*
CC1=NN(c2c(Cl)cc(Cl)cc2Cl)C(=O)C1,-2.5
O=C(O)CCc1nc2ccc(C(=O)O)cc2[nH]1,3.7*
COc1ccc(Nc2nc(-c3cccnc3)cs2)cc1,1.6
CCOC(=O)c1[nH]c(C)c(C(C)=O)c1C,-1
C/C(=N\NC1=NCCN1Cc1ccccc1)c1ccc(F)cc1,0.31
Cc1ccc2nc(C)n3c4ccccc4c(NC(=O)c4ccccc4)c3c2c1,2.3
C=CCSc1nc2c(c(=O)n1CC)C1(CCCC1)Cc1ccccc1-2,-0.82
O=C(NNC(=S)Nc1cccc(C(F)(F)F)c1)c1ccccc1C1=NCCCN1,-1.4
CC1=C(C(=O)OCCOc2ccccc2)C(c2cccnc2)C2=C(CC(C)(C)CC2=O)N1 (stereo not drawn),3.5*
Cn1sc(=O)c2cc(S(=O)(=O)Oc3ccc(Cl)cc3Cl)ccc21,-0.38
CCOC(=O)Oc1cc2oc(=O)sc2cc1Cl,-1.1
COCCOC(=O)C1=C(C)NC2=C(C(=O)CCC2)C1c1ccccc1OCc1ccccc1 (stereo not drawn),-0.77
COc1ccc(OC/C(N)=N/C(=S)Nc2cccc(C(F)(F)F)c2)cc1,-0.68
